# Assay outcomes deposited in PubChem BioAssay by several laboratories.
# Sampled rows, rich in hits. Any-hit rate of the full collection: about 3.4%.
# hgDAF12 agonist = hgDAF-12 agonism, primary luciferase screen | HEK293 GAL4-hgDAF12 UAS-luciferase reporter, agonist luminescence; normalized to butyrate control | activation, % at 6.8 µM | 1.8% of 370,000 active | AID 687014;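 active = activation above a cutoff set at the mean of all screened compounds plus 3 SD, cut at about 10% in these data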;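 also: 0% = DMSO wells and 100% = sodium butyrate wells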
# NF-kB expr up = compounds increasing NF-kB expression in human neuronal cells. 1.6% of 190,000 active. NF-kB reporter expression; active compounds read high. fold change at 12.5 µM; in the data active = fold change above about 3.3
# hcDAF-12 act = activators of H. contortus DAF-12 nuclear receptor; 1.4% of 370,000 active; HEK293 hcDAF-12 lit1-tk-luc reporter, luminescence; 0% DMSO, 100% Δ7-dafachronic acid; AID 652067; activation, % at 6.8 µM;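 active = activation above the mean of all tested compounds plus 3 SD, cut at about 5.5% in these data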;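 also: 100% = response to 3 µM Δ7-dafachronic acid high control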
# APP 5'UTR act = activates APP 5'UTR luciferase reporter; AID 1276; 1% of 190,000 active; SH-SY5Y APP 5'UTR luciferase reporter, luminescence; zero percent = DMSO vehicle wells; activation, % at 2 µM;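 active = activation above a set limit, based on mean plus 3 SD of controls, cut at about 140% in these data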
# ssDAF12 agonist = S. stercoralis DAF-12 activation, primary screen. HEK293 ssDAF-12/GRIP1 lit1-tk-luc reporter, luminescence; % of 3 µM dafachronic acid response. activation, % at 6.8 µM. 1% of 370,000 active. AID 652126;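 active = activation above the mean over all tested compounds plus 3 SD, cut at about 0.9% in these data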;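 also: 0% = DMSO-only wells and 100% = 3 µM delta7-dafachronic acid wells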
# LXR ag = LXR-beta agonism as hcDAF-12 counter-screen. 3,400 tested, under 10 active. activation, % at 6.8 µM. HEK293 Gal4-LXR tk-luc reporter, luminescence, 24 h; normalized: DMSO 0%, positive control 100%. shares compounds with hcDAF-12 act;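 active = mean percent activation of the reporter above a cutoff set as the average over tested compounds plus their standard deviation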
# Target sequence (P55055 whole entry, looked up, the tested form may be a part): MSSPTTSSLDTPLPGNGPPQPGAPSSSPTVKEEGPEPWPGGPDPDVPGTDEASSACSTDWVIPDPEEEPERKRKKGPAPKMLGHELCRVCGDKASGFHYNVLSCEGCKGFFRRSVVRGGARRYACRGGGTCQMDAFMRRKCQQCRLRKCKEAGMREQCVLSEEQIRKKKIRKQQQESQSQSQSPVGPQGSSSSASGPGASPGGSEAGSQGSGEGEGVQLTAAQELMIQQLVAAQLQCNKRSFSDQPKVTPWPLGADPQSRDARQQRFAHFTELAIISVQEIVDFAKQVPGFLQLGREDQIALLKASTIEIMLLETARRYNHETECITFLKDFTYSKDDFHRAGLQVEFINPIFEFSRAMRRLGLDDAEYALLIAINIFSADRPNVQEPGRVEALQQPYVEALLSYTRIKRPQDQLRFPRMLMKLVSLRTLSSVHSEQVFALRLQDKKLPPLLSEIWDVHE
# hcDAF12 conf = hcDAF-12 agonism, confirmation assay | 61% of 3,400 active | shares compounds with hcDAF-12 act | HEK293 hcDAF-12 lit1-tk-luc reporter, luminescence; % of Δ7-dafachronic acid response | activation, % at 6.8 µM;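 active = mean activation across triplicate tests above the threshold derived from the earlier primary screen, cut at about 5.5% in these data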;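 also: 0% = DMSO only wells and 100% = 3 µM Δ7-dafachronic acid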
# hgDAF12 ag = confirmation of H. glycines DAF-12 agonists. shares compounds with hgDAF12 agonist. HEK293 GAL4-hgDAF12 luciferase reporter, agonist mode; percent of butyrate response. activation, % at 6.8 µM. 80% of 3,300 active. AID 743050;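 active = mean activation over triplicate wells above the hit cutoff derived from the earlier primary screen, cut at about 11% in these data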;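 also: 0% = DMSO low control and 100% = 2 mM sodium butyrate high control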
# LXRb DAF12 ctr = LXR-beta agonism as DAF-12 counter-screen | AID 743051 | activation, % at 6.8 µM | HEK293 Gal4-LXR luciferase reporter, 24 h | shares compounds with hgDAF12 agonist | 3,300 tested, under 10 active;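 active = mean activation of the triplicate above a set limit carried over from the primary screen, none filed active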
# Numbers without * were called inactive; · = no result shown.
SMILES,hgDAF12 agonist,NF-kB expr up,hcDAF-12 act,APP 5'UTR act,ssDAF12 agonist,LXR ag,hcDAF12 conf,hgDAF12 ag,LXRb DAF12 ctr
COc1ccccc1C(=O)CSc1nccn1C,5,·,1,·,-1,·,·,·,·
O=Nc1c2cc3ccccc3[nH]c-2c2ccccc12,23*,·,10*,·,1.1*,2,12*,23*,1
Cc1ccc(N2Cc3ccccc3C2=O)cc1,16*,·,12*,·,1.5*,2,8.8*,17*,1
N#C/C(=C\c1c(Cl)cccc1Cl)c1nc2ccccc2[nH]1,0,·,3,·,0,·,·,·,·
Fc1ccc(Nc2ccc3ccccc3n2)c(F)c1,15*,11*,9.8*,200*,1.0*,2,9.4*,20*,1
c1ccc(Cc2c(C3CCCCC3)nc3c4ccccc4ccn23)cc1,18*,·,11*,·,2.1*,1,8.0*,20*,1
CCCCC(=O)OCc1nc2ccccc2s1,3,0.96,4,41,0,·,·,·,·
C#CCN1CC(N(C)CCOC(=O)CSc2ccccc2)CS1(=O)=O (configuration not stated),5,·,-1,·,-1,·,·,·,·
COc1ccc(/C=N/N=C(\N)c2nonc2N)cc1,16*,9.4*,12*,191*,1,1,6.6*,16*,1
CCc1sc(C(=O)Nc2nc(C)cs2)cc1C,15*,·,9.2*,·,0,2,6.1*,17*,1
COc1ccc(NC(=O)CSc2nnc(-c3ccccc3)n2Cc2ccco2)cc1OC,-2,0.98,-1,-12,-2,·,·,·,·
O=C(Nc1c(-c2ccc(F)cc2)nc2ncccn12)c1ccccc1,3,·,-2,·,0,·,·,·,·
CN1CCN(c2ccc(C(=O)c3ccc(F)cc3)cc2)CC1,12*,2.7,8.9*,75,-1,1,5,·,·
Cc1cccc(-n2ncc3c(N4CCOCC4)ncnc32)c1,2,1.6,0,67,-1,·,·,·,·
Cc1ccc2nc(-c3ccccc3)c(Cc3ccccn3)n2c1,13*,·,7.4*,·,1.4*,1,8.3*,16*,0
O=C(CCCc1ccccc1)N1CCc2ccccc21,16*,7.7*,7.8*,70,2.0*,2,10*,18*,1
Cc1cc(SCC(=O)c2ccc(Cl)cc2)nc(=O)[nH]1,15*,·,6.8*,·,1.3*,2,5.8*,15*,1
COc1ccc(-c2cc(-c3ccccc3O)[nH]n2)cc1OC,16*,6.8*,7.9*,194*,0,1,3,16*,1
O=C(Nc1ccccc1)c1cc2ccccc2s1,22*,·,10*,·,1.1*,2,11*,20*,1
COc1ccc(/C=N/c2sc3c(c2C#N)CCN(Cc2ccccc2)C3)c(O)c1,·,1.1,·,-16,·,·,·,·,·
Fc1ccc(-c2csc(Nc3ccccn3)n2)c(F)c1,14*,·,15*,·,3.4*,2,16*,20*,1
O=C(Nc1cccc(O)c1)c1c(O)c2ccccc2[nH]c1=O,13*,·,14*,·,3.9*,2,15*,24*,1
Cc1ccc(C)c(NC(=O)c2cc3ccccc3o2)c1,11*,·,7.8*,·,1,1,9.4*,·,·
COC(=O)c1cc2c(c3c4cc(C)ccc4n(S(=O)(=O)c4ccc(C)cc4)c13)C(=O)N(C)C2,-1,·,2,·,-1,·,·,·,·
NS(=O)(=O)c1ccc2nc(NC(=O)c3ccc(Br)o3)sc2c1,7,1.8,-1,1,-1,·,·,·,·
SMILES,hgDAF12 agonist,NF-kB expr up,hcDAF-12 act,APP 5'UTR act,ssDAF12 agonist,LXR ag,hcDAF12 conf,hgDAF12 ag,LXRb DAF12 ctr
CCOc1ccc(CCNC(=O)Cc2ccccc2)cc1OCC,-2,·,-1,·,-2,·,·,·,·
Cc1cccc2cn[nH]c12,4,1.4,2,-18,-1,·,·,·,·
COc1ccc(/C=N/Nc2nc3ccccc3o2)cc1O,15*,8.6*,12*,137*,1,1,6.6*,7,1
COc1ccc(CN2C(NC(=O)OCc3ccccc3)=NC3=CC(C)(C)n4c(=O)n(-c5ccccc5)c(=O)n4C32)c(OC)c1 (configuration not stated),3,·,-1,·,-1,·,·,·,·
CC(=NNS(=O)(=O)c1ccc([N+](=O)[O-])cc1)c1ccc(C)cc1,-3,·,2,·,-1,·,·,·,·
CCCCNC(=O)C[C@@H]1C(=O)N2CCCC3=C2[C@@]1(C(=O)OC)CCCC3,0,·,1,·,-1,·,·,·,·
Cc1ccc(-c2nc3ccc(Cl)cn3c2Cc2cccc(F)c2)cc1,21*,·,1,·,0,·,·,11*,0
N#CCC[C@H]1CC[C@]2(CCCN(C(=O)C3CCCC3)C2)O1,-1,·,-4,·,-1,·,·,·,·
O=C(Nc1nc2ccccc2[nH]1)NC1CCCCC1,16*,·,5.8*,·,1,·,·,21*,1
CC(=O)c1cccc(Nc2ccc(-c3ccccc3F)nn2)c1,9,2.1,4,134,-1,·,·,·,·
Cc1ccc(-c2cccc3[nH]cc(C)c23)s1,3,·,0,·,0,·,·,·,·
Cc1ccc(Cl)c(N/C=C/C(=O)c2ccccc2)c1,15*,·,13*,·,2.9*,2,16*,26*,1
COC(=O)[C@]12C[C@H](CC(=O)N3CCCCC3)C(=O)N(Cc3ccc(Cl)cc3Cl)C1=C[C@H](C(C)(C)C)O[C@@H]2C,2,·,2,·,-2,·,·,·,·
O=C(O)c1ccccc1OCc1nc2ccccc2s1,10,·,9.2*,·,1.2*,1,7.2*,·,·
C=CCn1c(/N=C/c2ccc(N(C)C)cc2)nc2ccccc21,0,1.1,1,-6,-1,·,·,·,·
Cc1ccc(NC(=O)c2ccc3c(c2)OCO3)cc1Cl,17*,·,8.0*,·,1.7*,1,5,18*,1
Cc1ccc(Nc2nc(CSc3nnc(-c4ccncc4)n3C)cs2)cc1,16*,4.4*,7.3*,87,0,1,4,15*,0
O=C(O)C(=O)/C(=C\c1ccc(Cl)cc1)c1ccc2ccccc2n1,14*,1.1,14*,86,2.5*,1,11*,1,1
O=C(N=c1nc2ccccn2s1)c1ccccc1,22*,·,11*,·,1.1*,2,13*,8,1
N/C(=N\OC(=O)c1ccc2ccccc2c1)c1ccc(Br)cc1,3,1.1,1,11,0,·,·,·,·
CC(C)(C)c1ccc(C(=O)Nc2ccccc2Cl)cc1,32*,4.8*,10*,201*,1.5*,2,9.4*,19*,1
